# Tests used:
# Assay in all cases: DAPPL (digital affinity profiling via proximity ligation, sequencing); 10 mM Tris-HCl pH 7.5, 50 mM NaCl, 1 mM DTT, 4% glycerol, room temperature, 30 min; GST-TFs on glutathione beads, 16-mer random dsDNA library, 0.1% formaldehyde crosslink after washing; high values mean tight binding
# FEV = biological target: T1, FEV (Homo sapiens, UniProt Q99581 1-238); conditions: protein: recombinant; tags: N-terminal GST; dsDNA, one strand shown
# T1 sequence: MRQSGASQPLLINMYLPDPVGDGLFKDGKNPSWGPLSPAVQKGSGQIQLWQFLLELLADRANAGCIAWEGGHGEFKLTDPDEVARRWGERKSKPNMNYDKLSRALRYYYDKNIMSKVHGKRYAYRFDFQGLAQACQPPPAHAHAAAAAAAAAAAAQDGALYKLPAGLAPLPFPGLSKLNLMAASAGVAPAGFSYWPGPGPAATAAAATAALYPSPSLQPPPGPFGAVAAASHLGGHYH
# How it was run: (§1)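 Beads coated with glutathione captured GST-fused human transcription factors that had been expressed in yeast, and the factors were then given DNA barcodes and pooled with a tag-only sample. The pools were incubated with 200 nmole of a random double-stranded 16-mer DNA library in Tris/NaCl/DTT/glycerol buffer for 30 min at room temperature, washed, crosslinked with 0.1% formaldehyde and proximity-ligated with BsaI/T4 ligase at 37 °C for 1 h. PCR amplification and Illumina NextSeq500 sequencing came last. Binding signal is each hexamer's read frequency for a factor divided by its frequency for the tag-only sample.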
# ETV5 = ETV5 (Homo sapiens, UniProt P41161 1-510); conditions: protein: recombinant; tags: N-terminal GST; dsDNA, one strand shown
# How it was run: as §1
# HSF1 = HSF1 (Homo sapiens, UniProt Q00613 1-529); conditions: protein: recombinant; tags: N-terminal GST; chain copies: 3; dsDNA, one strand shown
# How it was run: as §1
# SPIC = biological target: T2, SPIC (Homo sapiens, UniProt Q8N5J4 1-248); conditions: protein: recombinant; tags: N-terminal GST; dsDNA, one strand shown
# T2 sequence: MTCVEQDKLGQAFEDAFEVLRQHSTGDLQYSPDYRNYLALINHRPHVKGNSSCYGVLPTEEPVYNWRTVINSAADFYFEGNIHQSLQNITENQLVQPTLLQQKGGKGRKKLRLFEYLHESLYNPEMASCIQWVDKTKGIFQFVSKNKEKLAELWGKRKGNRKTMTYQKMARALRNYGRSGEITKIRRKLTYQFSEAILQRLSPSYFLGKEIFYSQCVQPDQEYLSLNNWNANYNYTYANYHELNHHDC
# How it was run: as §1
# ELF4 = ELF4 (Homo sapiens, UniProt Q99607 1-663); conditions: protein: recombinant; tags: N-terminal GST; dsDNA, one strand shown
# How it was run: as §1
# ELK4 = biological target: T3, ELK4 (Homo sapiens, UniProt P28324-2 1-405); conditions: protein: recombinant; tags: N-terminal GST; dsDNA, one strand shown
# T3 sequence: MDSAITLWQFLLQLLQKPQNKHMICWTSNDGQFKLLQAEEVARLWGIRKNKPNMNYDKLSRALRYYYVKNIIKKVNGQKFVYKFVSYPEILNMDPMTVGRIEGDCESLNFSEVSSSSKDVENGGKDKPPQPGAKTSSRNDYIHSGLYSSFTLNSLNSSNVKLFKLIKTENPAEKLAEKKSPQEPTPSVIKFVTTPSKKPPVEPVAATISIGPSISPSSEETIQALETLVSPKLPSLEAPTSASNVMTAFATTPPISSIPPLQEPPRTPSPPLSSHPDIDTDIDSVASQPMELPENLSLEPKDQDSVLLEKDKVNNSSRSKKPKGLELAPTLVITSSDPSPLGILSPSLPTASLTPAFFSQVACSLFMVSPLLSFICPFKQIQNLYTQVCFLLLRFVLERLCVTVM
# How it was run: as §1
# ETV2 = biological target: T4, ETV2 (Homo sapiens, UniProt O00321 1-342); conditions: protein: recombinant; tags: N-terminal GST; dsDNA, one strand shown
# T4 sequence: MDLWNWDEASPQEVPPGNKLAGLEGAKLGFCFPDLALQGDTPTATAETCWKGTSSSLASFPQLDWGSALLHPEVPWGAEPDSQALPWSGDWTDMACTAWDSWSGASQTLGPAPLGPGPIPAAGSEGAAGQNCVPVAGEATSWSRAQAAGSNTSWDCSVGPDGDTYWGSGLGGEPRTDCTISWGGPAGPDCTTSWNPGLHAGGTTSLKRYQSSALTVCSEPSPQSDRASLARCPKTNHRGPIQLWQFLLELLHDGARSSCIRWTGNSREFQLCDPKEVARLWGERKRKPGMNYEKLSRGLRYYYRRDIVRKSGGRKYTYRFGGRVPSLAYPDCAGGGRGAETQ
# How it was run: as §1
# ELF3 = biological target: T5, ELF3 (Homo sapiens, UniProt P78545 1-371); conditions: protein: recombinant; tags: N-terminal GST; dsDNA, one strand shown
# T5 sequence: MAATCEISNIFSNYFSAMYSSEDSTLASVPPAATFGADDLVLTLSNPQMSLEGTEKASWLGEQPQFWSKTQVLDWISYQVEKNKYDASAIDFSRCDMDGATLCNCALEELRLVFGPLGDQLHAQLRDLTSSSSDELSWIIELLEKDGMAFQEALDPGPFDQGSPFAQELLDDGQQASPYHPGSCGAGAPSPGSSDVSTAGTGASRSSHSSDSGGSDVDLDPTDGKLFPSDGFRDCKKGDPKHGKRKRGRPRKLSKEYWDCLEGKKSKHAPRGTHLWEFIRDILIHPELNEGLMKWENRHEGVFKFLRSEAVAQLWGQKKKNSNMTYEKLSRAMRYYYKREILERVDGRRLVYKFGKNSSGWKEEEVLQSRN
# How it was run: as §1
# CRX = CRX (Homo sapiens, UniProt O43186 1-299); conditions: protein: recombinant; tags: N-terminal GST; dsDNA, one strand shown
# How it was run: as §1
# ETV1 = ETV1 (Homo sapiens, UniProt P50549 1-477); conditions: protein: recombinant; tags: N-terminal GST; dsDNA, one strand shown
# How it was run: as §1
# ERF = biological target: T6, ERF (Homo sapiens, UniProt P50548 1-548); conditions: protein: recombinant; tags: N-terminal GST; dsDNA, one strand shown
# T6 sequence: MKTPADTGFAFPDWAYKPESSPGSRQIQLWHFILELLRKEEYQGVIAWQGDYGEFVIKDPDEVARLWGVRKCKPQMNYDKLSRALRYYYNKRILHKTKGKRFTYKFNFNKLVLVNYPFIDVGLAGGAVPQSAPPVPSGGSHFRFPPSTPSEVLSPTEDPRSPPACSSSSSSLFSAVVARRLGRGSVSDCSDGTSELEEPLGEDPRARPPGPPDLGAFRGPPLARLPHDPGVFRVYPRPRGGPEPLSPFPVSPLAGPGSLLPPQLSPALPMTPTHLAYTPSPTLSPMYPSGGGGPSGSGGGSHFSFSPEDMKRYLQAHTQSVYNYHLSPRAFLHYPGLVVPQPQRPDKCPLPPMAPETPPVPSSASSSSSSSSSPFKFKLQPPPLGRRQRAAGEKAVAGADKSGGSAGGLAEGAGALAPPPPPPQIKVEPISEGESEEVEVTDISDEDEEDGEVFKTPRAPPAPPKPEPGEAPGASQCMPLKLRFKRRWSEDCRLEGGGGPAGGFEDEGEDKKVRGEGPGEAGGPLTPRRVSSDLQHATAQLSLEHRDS
# How it was run: as §1
# ETV3L = biological target: T7, ETV3L (Homo sapiens, UniProt Q6ZN32 1-361); conditions: protein: recombinant; tags: N-terminal GST; dsDNA, one strand shown
# T7 sequence: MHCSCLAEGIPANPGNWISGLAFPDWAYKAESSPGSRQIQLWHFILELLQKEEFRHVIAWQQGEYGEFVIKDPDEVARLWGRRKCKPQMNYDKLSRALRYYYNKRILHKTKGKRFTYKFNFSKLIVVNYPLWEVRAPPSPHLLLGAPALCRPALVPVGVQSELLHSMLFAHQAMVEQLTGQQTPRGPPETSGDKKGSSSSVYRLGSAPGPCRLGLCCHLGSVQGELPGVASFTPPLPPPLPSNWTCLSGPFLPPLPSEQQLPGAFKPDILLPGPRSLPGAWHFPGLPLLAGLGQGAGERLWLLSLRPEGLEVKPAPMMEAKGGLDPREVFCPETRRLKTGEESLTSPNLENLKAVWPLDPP
# How it was run: as §1
# ETS2 = biological target: T8, ETS2 (Homo sapiens, UniProt P15036 1-469); conditions: protein: recombinant; tags: N-terminal GST; dsDNA, one strand shown
# T8 sequence: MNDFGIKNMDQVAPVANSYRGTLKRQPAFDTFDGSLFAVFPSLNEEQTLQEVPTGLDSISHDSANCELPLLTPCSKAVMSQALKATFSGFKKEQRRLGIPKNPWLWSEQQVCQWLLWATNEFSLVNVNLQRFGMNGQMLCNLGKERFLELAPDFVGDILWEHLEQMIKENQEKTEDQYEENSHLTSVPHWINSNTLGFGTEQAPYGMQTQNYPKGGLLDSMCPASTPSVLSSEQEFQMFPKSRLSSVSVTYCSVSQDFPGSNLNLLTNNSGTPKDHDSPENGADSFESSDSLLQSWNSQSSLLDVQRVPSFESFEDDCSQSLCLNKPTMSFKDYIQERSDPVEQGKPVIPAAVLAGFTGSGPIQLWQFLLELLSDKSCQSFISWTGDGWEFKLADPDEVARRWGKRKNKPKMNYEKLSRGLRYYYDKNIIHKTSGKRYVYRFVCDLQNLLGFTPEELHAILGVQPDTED
# How it was run: as §1
# SPDEF = biological target: T9, SPDEF (Homo sapiens, UniProt O95238 1-335); conditions: protein: recombinant; tags: N-terminal GST; dsDNA, one strand shown
# T9 sequence: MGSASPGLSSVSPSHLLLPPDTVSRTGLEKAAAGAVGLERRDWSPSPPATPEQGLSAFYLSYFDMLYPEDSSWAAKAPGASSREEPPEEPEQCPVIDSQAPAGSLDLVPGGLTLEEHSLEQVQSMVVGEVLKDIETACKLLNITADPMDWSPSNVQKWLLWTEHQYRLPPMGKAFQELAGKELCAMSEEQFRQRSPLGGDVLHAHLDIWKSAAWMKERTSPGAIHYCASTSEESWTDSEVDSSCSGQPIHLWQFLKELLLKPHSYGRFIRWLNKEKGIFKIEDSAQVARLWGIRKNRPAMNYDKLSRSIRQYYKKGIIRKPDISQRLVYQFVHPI
# How it was run: as §1
# ETV7 = biological target: T10, ETV7 (Homo sapiens, UniProt Q9Y603 1-341); conditions: protein: recombinant; tags: N-terminal GST; dsDNA, one strand shown
# T10 sequence: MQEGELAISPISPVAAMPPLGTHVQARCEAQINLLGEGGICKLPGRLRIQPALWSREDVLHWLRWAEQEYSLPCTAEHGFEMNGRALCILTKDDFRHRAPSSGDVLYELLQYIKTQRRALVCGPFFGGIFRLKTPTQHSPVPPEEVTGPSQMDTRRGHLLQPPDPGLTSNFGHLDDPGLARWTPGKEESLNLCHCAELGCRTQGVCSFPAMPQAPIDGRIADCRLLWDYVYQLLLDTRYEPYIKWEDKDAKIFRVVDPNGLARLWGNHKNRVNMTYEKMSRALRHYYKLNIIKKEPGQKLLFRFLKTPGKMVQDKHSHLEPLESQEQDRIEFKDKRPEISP
# How it was run: as §1
# ELF5 = biological target: T11, ELF5 (Homo sapiens, UniProt Q9UKW6-2 1-255); conditions: protein: recombinant; tags: N-terminal GST; dsDNA, one strand shown
# T11 sequence: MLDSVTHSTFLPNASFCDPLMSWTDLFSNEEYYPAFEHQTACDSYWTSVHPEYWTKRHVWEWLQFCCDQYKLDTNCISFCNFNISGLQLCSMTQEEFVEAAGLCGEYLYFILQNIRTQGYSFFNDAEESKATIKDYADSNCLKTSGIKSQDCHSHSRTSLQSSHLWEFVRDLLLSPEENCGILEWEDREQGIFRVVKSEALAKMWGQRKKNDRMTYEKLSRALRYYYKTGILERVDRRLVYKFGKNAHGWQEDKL
# How it was run: as §1
# ETV3 = biological target: T12, ETV3 (Homo sapiens, UniProt P41162-2 1-143); conditions: protein: recombinant; tags: N-terminal GST; dsDNA, one strand shown
# T12 sequence: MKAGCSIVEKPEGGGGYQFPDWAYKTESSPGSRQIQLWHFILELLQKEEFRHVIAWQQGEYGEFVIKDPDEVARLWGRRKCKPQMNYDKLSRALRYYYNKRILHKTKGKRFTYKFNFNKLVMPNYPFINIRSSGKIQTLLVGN
# How it was run: as §1
# Sequence of CRX (O43186 whole entry): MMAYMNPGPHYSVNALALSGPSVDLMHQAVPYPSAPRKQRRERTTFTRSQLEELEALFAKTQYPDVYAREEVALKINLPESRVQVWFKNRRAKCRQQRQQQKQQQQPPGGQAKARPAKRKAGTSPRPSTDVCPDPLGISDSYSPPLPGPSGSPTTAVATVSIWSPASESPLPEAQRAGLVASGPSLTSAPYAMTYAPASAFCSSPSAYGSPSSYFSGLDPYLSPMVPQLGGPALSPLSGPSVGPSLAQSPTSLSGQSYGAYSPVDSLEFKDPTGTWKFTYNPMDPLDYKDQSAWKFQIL
# Sequence of HSF1 (Q00613 whole entry): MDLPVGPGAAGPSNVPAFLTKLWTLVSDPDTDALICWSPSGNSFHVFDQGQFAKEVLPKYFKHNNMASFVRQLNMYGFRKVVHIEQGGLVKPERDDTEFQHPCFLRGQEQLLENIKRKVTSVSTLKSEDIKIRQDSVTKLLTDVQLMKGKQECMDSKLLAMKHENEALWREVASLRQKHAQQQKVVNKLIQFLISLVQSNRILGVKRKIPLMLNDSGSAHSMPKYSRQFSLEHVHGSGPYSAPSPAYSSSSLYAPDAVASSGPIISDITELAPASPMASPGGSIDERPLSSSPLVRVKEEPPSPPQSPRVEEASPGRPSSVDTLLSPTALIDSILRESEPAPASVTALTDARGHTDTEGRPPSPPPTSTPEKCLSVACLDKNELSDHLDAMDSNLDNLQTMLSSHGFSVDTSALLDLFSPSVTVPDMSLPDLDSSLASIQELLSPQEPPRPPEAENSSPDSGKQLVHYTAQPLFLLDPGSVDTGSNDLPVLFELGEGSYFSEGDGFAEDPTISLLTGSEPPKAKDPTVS
# Sequence of ELF4 (Q99607 whole entry): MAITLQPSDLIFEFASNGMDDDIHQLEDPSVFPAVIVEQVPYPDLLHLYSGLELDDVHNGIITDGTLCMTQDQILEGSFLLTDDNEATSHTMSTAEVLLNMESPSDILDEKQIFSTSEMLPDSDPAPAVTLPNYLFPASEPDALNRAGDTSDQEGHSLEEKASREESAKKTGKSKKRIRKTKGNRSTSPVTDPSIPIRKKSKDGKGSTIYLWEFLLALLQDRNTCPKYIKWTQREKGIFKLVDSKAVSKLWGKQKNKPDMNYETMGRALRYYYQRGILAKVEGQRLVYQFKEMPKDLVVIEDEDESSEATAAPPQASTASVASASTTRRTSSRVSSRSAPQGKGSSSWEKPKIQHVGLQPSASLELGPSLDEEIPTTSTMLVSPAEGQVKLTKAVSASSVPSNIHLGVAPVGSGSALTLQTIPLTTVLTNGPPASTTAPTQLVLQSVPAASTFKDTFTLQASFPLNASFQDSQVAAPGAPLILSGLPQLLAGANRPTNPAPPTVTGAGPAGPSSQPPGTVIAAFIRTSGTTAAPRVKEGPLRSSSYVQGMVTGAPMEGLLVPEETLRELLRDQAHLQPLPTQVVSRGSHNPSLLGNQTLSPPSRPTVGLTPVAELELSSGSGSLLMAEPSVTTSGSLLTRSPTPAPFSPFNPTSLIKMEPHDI
# Sequence of ETV1 (P50549 whole entry): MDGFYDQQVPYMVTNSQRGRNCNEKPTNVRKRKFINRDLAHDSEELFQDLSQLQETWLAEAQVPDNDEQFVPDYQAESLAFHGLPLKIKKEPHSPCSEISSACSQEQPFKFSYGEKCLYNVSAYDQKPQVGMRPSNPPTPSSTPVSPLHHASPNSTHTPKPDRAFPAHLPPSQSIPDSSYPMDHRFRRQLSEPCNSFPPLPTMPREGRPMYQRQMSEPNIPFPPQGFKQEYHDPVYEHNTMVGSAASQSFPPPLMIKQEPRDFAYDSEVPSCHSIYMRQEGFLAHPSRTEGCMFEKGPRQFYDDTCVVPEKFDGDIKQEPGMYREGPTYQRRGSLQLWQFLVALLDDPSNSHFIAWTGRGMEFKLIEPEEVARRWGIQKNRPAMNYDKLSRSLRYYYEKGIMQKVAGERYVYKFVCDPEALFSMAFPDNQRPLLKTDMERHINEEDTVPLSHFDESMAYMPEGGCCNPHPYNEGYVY
# Sequence of ETV5 (P41161 whole entry): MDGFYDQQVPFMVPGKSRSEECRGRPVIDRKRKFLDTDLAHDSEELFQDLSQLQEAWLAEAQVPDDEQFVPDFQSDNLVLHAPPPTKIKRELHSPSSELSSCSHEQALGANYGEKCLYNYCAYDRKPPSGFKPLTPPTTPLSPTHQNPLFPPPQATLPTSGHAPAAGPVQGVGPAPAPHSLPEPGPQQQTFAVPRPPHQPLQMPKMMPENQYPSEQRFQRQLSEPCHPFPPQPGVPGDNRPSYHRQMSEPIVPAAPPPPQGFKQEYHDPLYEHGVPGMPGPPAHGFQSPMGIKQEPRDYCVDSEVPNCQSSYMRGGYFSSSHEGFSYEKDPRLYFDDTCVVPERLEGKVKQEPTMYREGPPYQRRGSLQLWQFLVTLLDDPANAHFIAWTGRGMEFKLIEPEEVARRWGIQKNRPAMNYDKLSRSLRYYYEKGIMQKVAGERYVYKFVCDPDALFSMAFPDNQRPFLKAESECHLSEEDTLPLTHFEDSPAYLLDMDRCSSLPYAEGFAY
sequence,measurement,setting,value
TCTATG,binding signal,FEV,"1.06 fold enrichment (6-mer frequency, TF over GST control)"
same,binding signal,ETV5,"1.1 fold enrichment (6-mer frequency, TF over GST control)"
same,binding signal,HSF1,"1.16 fold enrichment (6-mer frequency, TF over GST control)"
same,binding signal,SPIC,"1.11 fold enrichment (6-mer frequency, TF over GST control)"
same,binding signal,ELF4,"1.14 fold enrichment (6-mer frequency, TF over GST control)"
same,binding signal,ELK4,"1.16 fold enrichment (6-mer frequency, TF over GST control)"
same,binding signal,ETV2,"1.25 fold enrichment (6-mer frequency, TF over GST control)"
same,binding signal,ELF3,"1.1 fold enrichment (6-mer frequency, TF over GST control)"
same,binding signal,CRX,"1.11 fold enrichment (6-mer frequency, TF over GST control)"
same,binding signal,ETV1,"1.1 fold enrichment (6-mer frequency, TF over GST control)"
same,binding signal,ERF,"1.07 fold enrichment (6-mer frequency, TF over GST control)"
same,binding signal,ETV3L,"1.08 fold enrichment (6-mer frequency, TF over GST control)"
same,binding signal,ETS2,"1.08 fold enrichment (6-mer frequency, TF over GST control)"
same,binding signal,SPDEF,"1.05 fold enrichment (6-mer frequency, TF over GST control)"
same,binding signal,ETV7,"1.25 fold enrichment (6-mer frequency, TF over GST control)"
same,binding signal,ELF5,"1.07 fold enrichment (6-mer frequency, TF over GST control)"
same,binding signal,ETV3,"1.18 fold enrichment (6-mer frequency, TF over GST control)"

# Source: paper PMC7862700, “An all-to-all approach to the identification of sequence-specific readers for epigenetic DNA modifications on cytosine”
